Experimental data published in PubChem BioAssay AID777 (Sanford-Burnham Center for Chemical Genomics, 2007).
Hit rate of the full screen: of about 96,000 compounds, about 19,000 (20%) were called active.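 The calls were made as follows: active = blocking of liver enzyme CYP2C9 beyond about 50% at 5 µM (limit read from the data); inactive = the rest.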 The list is a sample of the results.

The compounds below were run against Cytochrome P450 2C9 (Homo sapiens) (UniProt P11712) (assay: blockers of cytochrome P450 2C9 activity – biochemical, luminescence, ADME assay, primary screen (AID 777)). Conditions: CYP2C9 Supersomes, luciferin-H conversion, at 5 µM, stronger effect = higher value.
Chain of Cytochrome P450 2C9 (Homo sapiens) (P11712 whole entry, looked up): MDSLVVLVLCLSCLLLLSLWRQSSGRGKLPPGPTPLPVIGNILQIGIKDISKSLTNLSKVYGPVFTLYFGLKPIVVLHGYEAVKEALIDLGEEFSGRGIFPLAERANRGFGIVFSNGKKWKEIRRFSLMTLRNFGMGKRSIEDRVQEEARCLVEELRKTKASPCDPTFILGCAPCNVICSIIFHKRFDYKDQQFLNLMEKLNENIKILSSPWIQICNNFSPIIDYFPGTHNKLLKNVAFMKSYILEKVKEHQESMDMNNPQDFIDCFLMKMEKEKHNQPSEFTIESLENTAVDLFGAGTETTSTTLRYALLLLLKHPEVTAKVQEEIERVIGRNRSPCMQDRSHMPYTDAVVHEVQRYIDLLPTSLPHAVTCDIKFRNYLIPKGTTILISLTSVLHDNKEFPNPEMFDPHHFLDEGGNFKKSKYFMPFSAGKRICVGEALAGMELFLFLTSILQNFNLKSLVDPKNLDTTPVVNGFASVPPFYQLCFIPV

Row | Compound | inhibition
1 | COc1ccc(C(=O)OCC(=O)NCC2CCCCC2)cc1S(=O)(=O)N1CCCc2ccccc21 | 9.6% (inactive)
2 | COC(=O)Nc1ccc(S(=O)(=O)N2CCN(CCN3C(=O)C4C5C=CC(C5)C4C3=O)CC2)cc1 (configuration not stated) | 19.6% (inactive)
3 | Cc1ccc(C(=O)N2CCCCCC2)cc1Br | -23.3% (inactive)
4 | COCCNC(=O)c1snc2ccc(Cl)cc12 | -11.2% (inactive)
5 | CCCCCn1c(SCCC(C)C)nc2c1c(=O)[nH]c(=O)n2C | 10.1% (inactive)
6 | O=C(CSc1nnc(-c2cnccn2)n1Cc1ccco1)c1ccc(Cl)c(Cl)c1 | 28.8% (inactive)
7 | O=C(NCCc1ccccc1)c1ccc(NC2=NC3CS(=O)(=O)CC3S2)cc1 (configuration not stated) | 0.2% (inactive)
8 | COc1ccc(CCNC(=O)c2ccc3c(c2)NC(=O)C(N2CCOCC2)S3)cc1OC (configuration not stated) | 50.1% (active)
9 | Cc1ccc(Cc2cnc(NC(=O)/C(C#N)=C/c3ccc(-c4cccc([N+](=O)[O-])c4)o3)s2)cc1 | 25.6% (inactive)
10 | Cc1onc(-c2ccccc2Cl)c1C(=O)OCC(=O)c1ccccc1 | 65.8% (active)
11 | CCOc1ccc(N(CC(=O)NCc2ccc(OC)cc2)S(=O)(=O)c2c(C)noc2C)cc1 | 3.9% (inactive)
12 | Cn1c(=O)c(C(=O)Nc2ncccn2)c(O)c2ccccc21 | -24.6% (inactive)
13 | COc1ccc(OCC(=O)OCC(=O)Nc2ccc(S(=O)(=O)N3CCCCC3)cc2)cc1 | 63.1% (active)
14 | CN1CCCC(OC(=O)COc2ccc(Br)cc2)C1 (configuration not stated) | -1.2% (inactive)
15 | Cc1nn(C)cc1C(=O)NNC(=S)Nc1ccc(Cl)cc1 | 18.7% (inactive)
16 | Cc1nnc(SCC(=O)N2CCc3ccccc3C2)s1 | 0% (inactive)
17 | CCOC(=O)c1nn(-c2cccc(C)c2)cc1C(=O)c1ccccc1 | 33.5% (inactive)
18 | CCOC(=O)N1CCC(O)(c2cc(C)c(C)cc2C)CC1 | 67.1% (active)
19 | Cc1noc(C)c1COC(=O)c1cc2ccccc2cc1O | 91.6% (active)
20 | O=C(NCC12CC3CC(C1)CC(CNC(=O)N1CCCC1)(C3)C2)N1CCCC1 | -12.3% (inactive)
21 | Cc1cccc(OCC(O)Cn2c(=N)n(CCN3CCOCC3)c3ccccc32)c1 (configuration not stated) | -8.4% (inactive)
22 | CCc1nc(C)cn1S(=O)(=O)c1cc(OC)c(C)cc1C | 7.6% (inactive)
23 | O=C(NC(C(=O)NCCN1CCOCC1)C12CC3CC(CC(C3)C1)C2)C1CCCCC1 (configuration not stated) | 18.3% (inactive)
24 | CC(C)(C)NC(=O)NC(=O)COC(=O)CCC1CCCCC1 | 11.7% (inactive)
25 | CCOC(=O)c1ccc(NC(=O)CSc2nnc(COc3ccccc3OC)n2C)cc1 | 11.7% (inactive)
26 | Cc1cc(C)c2cc(CN(Cc3nnnn3Cc3ccc(F)cc3)C3CCCC3)c(=O)[nH]c2c1 | -7.2% (inactive)
27 | CCOc1cccc(SCc2noc(C(=O)NC(C)C)c2C(=O)O)c1 | 73.7% (active)
